Reference: PubChem BioAssay (NCATS)
“And” between values parts separate entries of the source, which are not always exact repeats. Equal values may be shown once. Results filed as inconclusive are left out. A number with no mark means an inactive call. The source made the active and inactive calls. Calls follow the shape of the dose curve; as a rule, active = well fitted activation curve with a large enough effect; inconclusive = small, poorly fitted or top-dose-only effect; inactive = no such curve, though single readings can be large or run the other way.
Potency is read from the fitted curve at half-maximal effect.

The molecules below were run against Cellular tumor antigen p53 (Homo sapiens) (UniProt P04637) (assay: Primary qHTS for small molecule compounds that upregulate eGFP-tagged delta133p53alpha (in N-terminal) cells. (AID 2060322; also: nearly all actives have a fitted effect of over 75% in size;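 as to activation: series mostly up to about 56 µM; 0% = DMSO vehicle and 100% = reference activator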)). Conditions: NCI-H358 eGFP-delta133p53alpha fluorescence, 24 h; activation: active compounds read high.
Chain of Cellular tumor antigen p53 (Homo sapiens) (P04637 whole entry, looked up): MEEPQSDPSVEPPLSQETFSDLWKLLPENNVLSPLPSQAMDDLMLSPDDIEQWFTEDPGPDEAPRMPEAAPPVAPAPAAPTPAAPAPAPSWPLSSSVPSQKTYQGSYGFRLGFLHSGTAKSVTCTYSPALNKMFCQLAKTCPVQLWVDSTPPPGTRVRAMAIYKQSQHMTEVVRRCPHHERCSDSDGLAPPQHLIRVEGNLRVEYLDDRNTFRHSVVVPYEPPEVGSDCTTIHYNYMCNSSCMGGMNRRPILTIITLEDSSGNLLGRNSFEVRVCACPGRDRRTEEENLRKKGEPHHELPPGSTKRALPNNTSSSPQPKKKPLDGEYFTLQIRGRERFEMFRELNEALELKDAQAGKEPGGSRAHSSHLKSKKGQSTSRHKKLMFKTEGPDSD
How it was run: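 NCI-H358 cells pre-induced 24 h with 10 ng/ml doxycycline to express N-terminal eGFP-delta133p53alpha, then dosed 24 h at 37C without doxycycline; fixed, Hoechst-stained, GFP intensity by laser scanning cytometry, normalized to DMSO (0%) and 57.5 uM 5-azacytidine (100%).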
With `COc1cc(CCc2cc(NC(=O)c3ccc(N4CC(C)NC(C)C4)cc3)n[nH]2)cc(OC)c1` (stereo not given) the activation was 3.34%. With `CCCC(Nc1nc(-c2ccc(NC(=O)NCC)c(OC)c2)ncc1C)c1cccnc1` (stereo not given) the activation was -2.86%. In the case of `Cc1ccccc1CN1CCn2c1nc1c(c2=O)CN(Cc2ccccc2)CC1`, the activation is reported as 0.477%. `O=C(NC/C=C/CN1CCN(c2cccc(Cl)c2Cl)CC1)c1ccc(-c2ccccn2)cc1` was tested, and the activation was 6.68%. For `NC(=O)c1ccc(F)c2c1C[C@@H](N(C1CCC1)C1CCC1)CO2`, the activation was -11.5%. In the case of `CC[C@@H](N)CNc1ccnc(-c2cc(-c3cnn(C)c3)ccc2O)n1`, the Potency is reported as 6.75 µM (active). `Nc1nc(CC(=O)Nc2ccc(CCNCC(O)c3ccccc3)cc2)cs1` (stereo not given) showed an activation of -11%. `FC(F)(F)c1cc(C(F)(F)F)c2ccc3nc(-c4nnco4)cn3c2n1` was tested, and the activation was 5.73%. Molecule `Cc1c(OCc2cccc(-c3ccc(C(=O)O)cc3)c2)cc2c(c1C)C(=O)C(C1CCCC1)C2` (stereo not given) has an activation of -8.59%. Molecule `CN(CCc1ccc(Nc2ncc(-c3cccnc3)s2)cc1)Cc1ccccc1` has an activation of -8.59%. In the case of `O=C(O)[C@@H]1C[C@H]2C[C@@H](CCc3nn[nH]n3)CC[C@H]2CN1`, the activation is reported as 4.77%. In the case of `CN(C)CC(c1ccc(O)cc1)C1(O)CCCCC1` (stereo not given), the activation is reported as -9.55%. In the case of `CCOc1ccc(-n2c([C@@H](C)N(Cc3cccnc3)C(=O)Cc3ccc(OC(F)(F)F)cc3)nc3ncccc3c2=O)cc1`, the Potency is reported as 19 µM (active). `CC(C)c1ccc(-c2cc(=O)c3ccccc3o2)cc1` gave an activation of -14.8%. In the case of `Cc1cc(C)c(-c2csc(NC(=O)c3ccccc3)n2)c(C)c1`, the activation is reported as 21%. For `O=C(c1ccc(F)cc1)C1CCN(CCn2c(=O)nc3n(c2=O)CCCC3)CC1`, the activation was -6.21%. With `CCOC(=O)CCC(=O)O[C@H]1[C@H](O[C@@H]2[C@@H](C)[C@H](O[C@H]3C[C@@](C)(OC)[C@@H](O)[C@H](C)O3)[C@@H](C)C(=O)O[C@H](CC)[C@@](C)(O)[C@H](O)[C@@H](C)C(=O)[C@H](C)CC2(C)O)O[C@H](C)C[C@@H]1N(C)C` (stereo not given in full) the activation was 9.55%. For `CC(C)c1nc(-c2ccc(NC(=O)Nc3cccc(C(F)(F)F)c3)c3ccccc23)c2c(N)nccn12`, the Potency was 26.9 µM (active). With `C[C@@H]1C(=O)O[C@H]2CC34[C@H]5C[C@@H](C(C)(C)C)C36[C@@H](OC(=O)[C@@H]6O)OC4(C(=O)O5)[C@]21O` (stereo not given in full) the activation was -10%. Work on `CC(=O)N(C)C1(c2ccccc2)CCN(CCC[C@]2(c3ccc(Cl)c(Cl)c3)CCCN(C(=O)c3ccccc3)C2)CC1` yielded an activation of 16.9%. `COc1ccc(C(=O)NCc2cc(C(C)C)no2)cc1OC1CCN(C)CC1` showed an activation of 4.77%. `Cc1onc(-c2ccccc2)c1C(=O)N1CCN(c2ccc([N+](=O)[O-])cc2Cl)CC1` gave an activation of -0.477%. In the case of `C=C[C@]1(C)C[C@@H](OC(=O)CSC2C[C@H]3CC[C@@H](C2)N3C)[C@]2(C)[C@H](C)CC[C@]3(CCC(=O)[C@H]32)[C@@H](C)[C@@H]1O` (stereo not given in full), the activation is reported as 0.477%. Work on `COc1cc(-n2cnc3cc(-c4ccc(Cl)cc4)sc3c2=O)ccc1OCCN1CCCC1` yielded an activation of 18.1%. Work on `COc1cc(N2CCOCC2)ccc1NC(=O)c1csc(-c2cccnc2)n1` yielded an activation of 24.8%. `CNc1nc(NCc2ccc(NS(C)(=O)=O)cc2Cl)cc(-c2ccccn2)n1` gave an activation of 7.64%. Work on `O=C(NCc1cccc(O)c1)c1cc2cc(F)ccc2[nH]1` yielded an activation of 0%. For `CC(C)(C)c1ccc2c(c1)CC[C@H]2NC(=O)Nc1cccc2[nH]ncc12`, the activation was -6.68%. In the case of `COc1cccc(N2CCN(C3=Nc4c(F)cccc4[C@H](CC(=O)O)N3c3cc(C(F)(F)F)ccc3OC)CC2)c1`, the activation is reported as -5.73%. With `CC1(C)CC(NC(=O)C(=O)Nc2ccc(Br)cc2)CC(C)(C)N1` the Potency was 13.5 µM (active). For `Cc1cc(C(=O)Cn2cc(C#N)ccc2=O)c(C)n1Cc1ccccc1`, the activation was 6.21%. `Cc1cccc(C)c1OCc1cc(C(=O)N2CCC(c3ccncc3)CC2)no1` gave an activation of 0.955%. Work on `COc1c(F)cccc1C(=O)N1C[C@@H](C)CC[C@H]1CNc1ccc(Br)cn1` yielded an activation of -8.59%. In the case of `CNc1cc(OC)c(C(=O)N[C@@H]2CCN(Cc3ccccc3)[C@@H]2C)cc1Cl`, the activation is reported as 12.4%. `CC(C)[C@@H](c1ccc(C(F)(F)F)cc1CN(Cc1cc(C(F)(F)F)cc(C(F)(F)F)c1)c1nnn(C)n1)N1CCC(C(=O)O)CC1` gave an activation of 6.68%. `O=C(Nc1ccc(S(=O)(=O)Nc2nccs2)cc1)C(c1ccccc1)c1ccccc1` gave an activation of -2.86%. `Cc1ccc(-n2nc(C(C)(C)C)cc2NC(=O)Nc2cc(COc3cccnc3)[nH]n2)cc1` was tested, and the activation was 6.21%. In the case of `COc1ccc([C@H]2CNC(=O)C2)cc1OC1CCCC1`, the activation is reported as -26.3%. Molecule `COC(=O)c1sccc1S(=O)(=O)Nc1ccc(Nc2ccccc2)cc1OC` has an activation of -5.73%. In the case of `CCN[C@@H]1C[C@H](N)[C@@H](O[C@H]2OC(CN)=CC[C@H]2N)[C@H](O)[C@H]1O[C@H]1OC[C@](C)(O)[C@H](NC)[C@H]1O`, the activation is reported as 10.5% and 9.67%.
